Measured values as given in PubChem BioAssay (Tox21).
Results filed as inconclusive are left out. A call without a number means that no potency is given here. The source made the active and inactive calls. The call rests on the fitted dose curve.

Test: qHTS assay for small molecule agonists of the p53 signaling pathway - cell viability (AID 651633);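 further: p53RE-bla HCT reporter cells with a stable beta-lactamase p53 reporter; nearly all actives have a fitted effect of over 30% in size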
Settings: p53RE-bla HCT-116 viability, ATP luminescence, 16 h; series mostly up to 83.3 µM
Source text: National Center for Advancing Translational Sciences [NCATS]
NIH Chemical Genomics Center [NCGC]
U.S. Environmental Protection Agency [EPA]
National Institutes of Environmental Health Sciences [NIEHS]
National Toxicology Program [NTP]
U.S. Food and Drug Administration [FDA]
p53, a tumor suppressor protein, is activated following cellular insult, including DNA damage and other cellular stresses. The activation of p53 regulates cell fate by inducing DNA repair, cell cycle arrest, apoptosis, or cellular senescence. The activation of p53, therefore, is a good indicator of DNA damage and other cellular stresses. […] The activation of the reporter gene under culture conditions can be detected by fluorescence intensity. This cell line was used to screen the Tox21 compound library in a 1536-well plate format and to identify agonists that activate the p53 signaling pathway.
Tox21 Assay Protocol Summary:
The p53RE-bla cells were dispensed at 4,000 cells/5 ul/well in 1536-well black wall/clear bottom plates using a Multidrop dispenser. After the assay plates were incubated at a 37 C/5% CO2 incubator for 5 hours, 23 nL of compounds dissolved in DMSO, positive controls or DMSO only was transferred to the assay plate by a pin tool. The plates were incubated at 37 C for 16 hours. After 1 uL of LiveBLAzerTM B/G FRET substrate was added using a Flying Reagent Dispenser, the plates were incubated at room temperature for 2 hours, and fluorescence intensity was measured by an Envision plate reader.
For cell viability readout that measures cytotoxicity, 4 ul/well of CellTiter-Glo reagent was added into the assay plates using a Flying Reagent Dispenser. After 30 min incubation at room temperature, the luminescence intensity in the plates was measured using a ViewLux plate reader.

Row | Structure (SMILES) | Potency
1 | NC(=O)N1c2ccccc2C=Cc2ccccc21 | inactive
2 | CCCCC/C(C=O)=C\c1ccccc1 | inactive
3 | CC(=O)c1ccc(S(=O)(=O)NC(=O)NC2CCCCC2)cc1 | inactive
4 | COc1cc(O)c(C(=O)c2ccccc2)cc1S(=O)(=O)O | inactive
5 | CCCCCCCCCCCCCC(=O)OC(C)C | inactive
6 | CC1=NN(c2ccccc2)C(=O)C1 | inactive
7 | CCCCOCCOCCSC#N | inactive
8 | O=c1cc[nH]c(=O)[nH]1 | inactive
9 | CCOCCO | inactive
10 | CC(=O)/C=C/C1=C(C)CCCC1(C)C | inactive
11 | O=[N+]([O-])c1ccc(O)cc1 | inactive
12 | C=C(C)C(N)=O | inactive
13 | CCN1CCCC1=O | inactive
14 | O=C(O)CCCCC1CCSS1 (stereo not given) | inactive
15 | O=C(O)Cc1cccc2ccccc12 | inactive
16 | NC(=O)N/N=C/c1ccc([N+](=O)[O-])o1 | inactive
17 | OCCCc1ccccc1 | inactive
18 | O=C1OC(c2ccc(O)cc2)(c2ccc(O)cc2)c2ccccc21 | inactive
19 | CCCCOC(=O)CCCCCCCCC(=O)OCCCC | inactive
20 | OC[C@@H](O)[C@@H](O)[C@H](O)[C@H](O)CO | inactive

Row | Structure (SMILES) | Potency
21 | CCCCNC(=O)NS(=O)(=O)c1ccc(N)cc1 | inactive
22 | Nc1ccc(N=Nc2ccccc2)c(N)n1 | inactive
23 | COc1cc(C=O)ccc1O | inactive
24 | C[C@]12C=CC(=O)C=C1CC[C@@H]1[C@@H]2C(=O)C[C@@]2(C)[C@H]1CC[C@]2(O)C(=O)CO | inactive
25 | Cc1ccc(O)c(-n2nc3ccccc3n2)c1 | inactive
26 | COc1ccccc1O | inactive
27 | CC(O)COc1ccccc1 (stereo not given) | inactive
28 | CC(C)CC(C)CC(O)CC(C)C (stereo not given) | inactive
29 | NC(=O)OCC(COC(N)=O)c1ccccc1 | inactive
30 | O=C(O)CN(CC(=O)O)CC(=O)O | inactive
31 | O=C(OCc1ccccc1)c1ccccc1 | inactive
32 | C=CC(=O)NC(C)(C)CS(=O)(=O)O | inactive
33 | NC(=O)c1ccc([N+](=O)[O-])cc1Cl | inactive
34 | N[C@@H](Cc1c[nH]c2ccccc12)C(=O)O | inactive
35 | C=CCOC(=O)CC(C)C | inactive
36 | CC(C)=CCC/C(C)=C/CO | inactive
37 | c1ccc2[nH]c(-c3cscn3)nc2c1 | inactive
38 | CN(C)C=O | inactive
39 | CCCCCCCCCCCCCCCCCC(=O)OCC(O)CO (stereo not given) | inactive
40 | CCc1cc(C(N)=S)ccn1 | inactive
